mHTT-CaM PPI inh – inhibitors of human mutant huntingtin-calmodulin interaction; P42858; AlphaScreen His-mHTT/GST-CaM binding, luminescence; inhibition, % at 15 µM; 190,000 tested, 3.6% active; AID 1671202;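 note: 0% = both proteins with DMSO and 100% = one protein alone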
Pf apPOL inh – Pf-apPOL DNA polymerase inhibition | Recombinant Pf-apPOL, molecular beacon fluorescence, 1.5 h | inhibition, % at 10 µM | 210,000 tested, 0.25% active
Active calls of the source: *; . = no result shown. This is one part of a sample in which hits are shown more often than they occur. Cut-off read from the data, not from the text of the source: active = inhibition above about 50%; inactive = the rest.

SMILES	mHTT-CaM PPI inh	Pf apPOL inh
Cn1c(C(=O)N2CCN(c3ccc(F)cc3)CC2)cc2c1CCN(Cc1ccccc1)C2	85*	3
COc1ccccc1C1=NN(C(=O)CN2CCCCC2C)C(c2ccc(C)cc2)C1 (configuration not stated)	72*	-4
COc1ccc(O)c(CNC2CCN(c3ccc(C(=O)Nc4ccc(F)cc4)cn3)C2)c1 (configuration not stated)	9	-2
COC(=O)c1ccc2occ(-c3oc4ccc(C(=O)OC)cc4c3O)c2c1	100*	-7
Cc1ccc(-n2[nH]c(C)c(C=Nc3ccccc3[N+](=O)[O-])c2=O)cc1	7	-5
O=C(c1ccccc1F)N1CCC(n2nc(-c3ccsc3)ccc2=O)CC1	86*	6
CCCC(=O)N1CCc2c(c(C(=O)NCc3ccc(Cl)cc3)nn2C)C1	84*	-10
COc1ccc(C2C(=C(O)c3ccc(Cl)cc3)C(=O)C(=O)N2C)cc1 (configuration not stated)	5	-3
COc1ccc(C2CC(O)(c3ccccc3)Oc3cc(OC)ccc32)cc1 (configuration not stated)	80*	-3
COc1ccc(CNCc2ccc(C)cc2C)c(OC)c1	-2	-2
CCC(C(=O)Nc1cccc(C)n1)c1ccccc1 (configuration not stated)	-6	-5
O=c1oc2cc(Br)c(O)c(Br)c2s1	100*	1
Cc1cccc2c3c([nH]c12)CCC(NC(=O)CC(C)C)C3 (configuration not stated)	47	-4
COc1ccc(NC(=O)C2CCCN(c3nccnc3Sc3ccccc3)C2)cc1F (configuration not stated)	-2	-7
CC(C)(C)c1nnc(NC(=O)C2CC(=O)N(CCc3c[nH]c4ccc(Cl)cc34)C2)s1 (configuration not stated)	55*	0
Cc1ccc(C(=O)Nc2cccc(-c3nc4ncccc4o3)c2)c(Cl)c1	53*	-2
O=C(CN1CCN(CC(=O)c2ccc(O)c(O)c2)CC1)Nc1ccccc1Cl	-5	1
CCOc1ccc(-c2nc3s/c(=C\c4ccc(OCC)c(OCC)c4)c(=O)n3n2)cc1	1	-6
CC(=Cc1ccccc1)C=C1SC(=S)N(C(CCC(=O)O)C(=O)O)C1=O (configuration not stated)	11	-142
Cc1ccc(N2COc3cc4c(cc3C2)OCO4)cc1C	18	-1
O=C(Nc1ccc(F)cc1F)N1CCC2(CC1)Nc1cc(F)ccc1-n1cccc12	50	1
COc1cc(/C=C2\C(=O)ON=C2C)cc(Cl)c1OCc1ccc(C)cc1	95*	0
O=C(Cc1nc(-c2ccccn2)n[nH]1)Nc1ccc(F)cc1F	97*	-17
N#Cc1nc(COc2ccc(Br)cc2)oc1N1CCC(C(N)=O)CC1	23	-1
Cc1ccc([C@H]2C[C@@H](O)[C@H](n3cc(COC(=O)c4ccccc4)nn3)CN2Cc2cccs2)cc1	1	2
SMILES	mHTT-CaM PPI inh	Pf apPOL inh
O=C(Nc1ccc2c(c1)OCCO2)c1ccccc1SCc1ccc(F)cc1	5	-10
Cc1ccc(-c2cc(C(=O)NCCC(=O)N3CCCCC3)no2)cc1C	16	-1
COC(=O)Oc1ccc2c(=O)c(-c3ccccc3OC)coc2c1	50*	2
O=C(NC(Nc1cccc(Cl)c1)C(=O)c1ccccc1)c1cccs1 (configuration not stated)	67*	27
O=C(Nc1ccc(Cl)c(Cl)c1)c1cc(S(=O)(=O)NCc2ccco2)ccc1F	100*	-4
COC(CNC1CCCc2c1[nH]c1ccc(C)cc21)OC (configuration not stated)	18	16
COCCOCC(=O)N1c2ccccc2C(C)(c2ccc(Cl)cc2)CC1(C)C (configuration not stated)	34	-6
COc1ccc2c(c1)OC(=Cc1ccc(OS(C)(=O)=O)cc1)C2=O	-2	-15
Cc1ccccc1N1C(N)=C(C#N)C(c2ccc3c(c2)OCO3)C2=C1CCCC2=O (configuration not stated)	22	5
Cc1ccnc(Nc2nc(-c3ccc4c(c3)OCO4)cs2)c1	56*	-1
CC(C)(C)Nc1nc(Cl)nc(Nc2cccc([N+](=O)[O-])c2)n1	40	30
CCN(CC)c1ccc(C#N)cc1	.	1
COc1ccc(-c2ccccc2)cc1NCc1ccc2c(c1)OCO2	57*	-2
O=C(CN1CCc2ccccc2C1C(=O)N1CCCC1)N1CCN(C2CCCCC2)CC1 (configuration not stated)	9	0
CN(CC#CCC(O)(c1ccccc1)c1ccccc1)Cc1ccccc1	87*	-4
CC(=O)Nc1ccc2c(c1)OCCO2	.	-2
Cc1nc(-c2ccc(C(F)(F)F)cc2)sc1CO	.	-8
COc1ccc(N=Cc2cc3c(cc2O)OC(N)=C(C#N)C3c2cccc(F)c2)cc1 (configuration not stated)	81*	4
O=C(O)C#Cc1ccc([N+](=O)[O-])cc1	-4	-12
O=C(c1cccnc1)N1CCC(n2nc(-c3ccsc3)ccc2=O)CC1	10	0
COc1cc(C2CC(=O)Nc3n[nH]c(C)c32)cc(OC)c1OC (configuration not stated)	-2	-5
COc1cc(CNc2ccc(F)c(Cl)c2)c([N+](=O)[O-])cc1OC	62*	-2
COc1ccc(C2Oc3c(OC)cccc3C3CC(c4ccc(C)o4)=NN32)cc1OC (configuration not stated)	51*	-22
CCCNC(=O)c1cc2c(n1C)CCN(Cc1cccc(C)c1)C2	23	10
O=c1[nH]c(SCc2ccc(F)cc2)nc2c1cnn2-c1ccccc1	7	5
SMILES	mHTT-CaM PPI inh	Pf apPOL inh
Cn1c(SCc2ccccc2)nc2ccccc2c1=O	-43	-2
O=C(c1ccc2cc[nH]c2c1)N1CCN(c2cc(-c3ccccc3)[nH]n2)CC1	33	5
Cc1ccc(C)c(C(=O)Nc2cnc(N3CCCCC3)nc2)c1	-2	-3
CCCCOc1ccc(C(=O)Nc2c3c(nn2C(C)(C)C)CS(=O)C3)cc1 (configuration not stated)	7	-2
Cc1cccc(N2CCN(C(=O)c3ccc(Cl)cc3)CC2)c1C	-5	-9
CC1=C(C(=O)Nc2ccc(Cl)cc2)C(c2cccc([N+](=O)[O-])c2)n2c(nc3ccccc32)N1 (configuration not stated)	72*	4
O=C(c1ccc2c(c1)CC(=O)N2Cc1ccccc1)N1CCCCC1	33	-5
Cc1cc(C2C(C#N)=C(N)N(c3cccc([N+](=O)[O-])c3)C3=C2C(=O)CCC3)c(C)s1 (configuration not stated)	30	-5
CC(=O)N1c2c(cc(Br)cc2S(=O)(=O)Nc2cccc(C(F)(F)F)c2)CC1C (configuration not stated)	4	-2
Cc1cccc(-n2nc3c(c2NC(=O)/C=C/c2ccco2)CSC3)c1C	95*	-4
COc1ccc(C(=O)NCC(C)(O)CCSC)cc1 (configuration not stated)	-2	-2
Cc1n[nH]c(C)c1CCC(=O)NN	-4	.
O=C(CNCCN1CCOCC1)Nc1sc2c(c1C(=O)Nc1ccccc1)CCC2	89*	-1

Screening results (PubChem)
